Test results published in ChEMBL document CHEMBL4513216, “Probing the Open Global Health Chemical Diversity Library for Multistage-Active Starting Points for Next-Generation Antimalarials” (ACS Infect Dis, 2020).
Among all 69,000 compounds or so, about 8,600 (12%) showed an effect of 50% or more. The sample as a whole holds a higher share of strong results than the screen did.

The compounds below were run on Plasmodium berghei (assay: Screen against P. berghei liver stage (PbLuc), transformed with Luciferase, at 10uM). Settings: tested at 10 uM.
Type: functional, HepG2

| Structure (SMILES) | INHIBITION |
| --- | --- |
| O=C(Cn1cccn1)Nc1ccc(N2CCCCC2)cc1 | 50.2% |
| O=C(Cc1c[nH]c2ncccc12)NCC(O)c1ccccc1F (configuration not stated) | 26.05% |
| Oc1nc(-c2cnccn2)nc2c1CCN(Cc1ccccn1)C2 | 2.71% |
| COc1ccc(CCN2CC(n3nc(C)cc3C)C2)cc1 | -6.61% |
| CN(C)c1cc(N2CCN(c3ccccn3)CC2)ncn1 | 41.1% |
| COC(=O)N1CCCCC1C(=O)N1CCN(c2ncccc2C)CC1 (configuration not stated) | 12.7% |
| CC(=O)N1CCC(c2nccnc2-c2ccc(F)cc2)CC1 | 43.6% |
| COC(=O)c1cccc(CNC(=O)CCC(F)(F)F)c1 | 4.68% |
| Cc1nc2c(c(N3CCN(c4ncccc4C(N)=O)CC3)n1)CCNC2 | 32.5% |
| Cc1ccc(C)c(C(C)NC(=O)N2CCC(n3cncn3)CC2)c1 (configuration not stated) | -3.2% |
| Cc1ccc(C(=O)N2C[C@@H](OCC3CCOCC3)[C@H]3OCCC[C@H]32)o1 | 41.5% |
| c1cncc(CNc2cncc(C3CCCN3)n2)c1 (configuration not stated) | 6.26% |
| CC(C)(C)c1cc(NC(=O)CNC2CCc3ncnn3C2)on1 (configuration not stated) | 48.4% |
| CN(C)c1nccc(C2CCN(C(=O)CO)CC2)n1 | -37% |
| COc1ccc(NC(=O)CSC(F)(F)F)cn1 | 66.7% |
| COc1ccc(C2=CCN(C(=O)C3CCC3)CC2)cc1 | -6.44% |
| Cc1nc(COC[C@@H]2CC[C@H]3[C@H](CCN3S(C)(=O)=O)O2)cs1 | 25% |
| COc1ccc(CNc2cnn(C)c(=O)c2Cl)cc1 | 52.3% |
| CCn1c(C2CCCNC2)nn(Cc2ccc(C(=O)NC)o2)c1=O (configuration not stated) | 38.5% |
| Cc1cc(NCc2cccc(C#N)c2)ccc1C(N)=O | -0.759% |
| O=C(NCC(=O)N1CCCC1Cc1cccc(F)c1)C1CCCC1 (configuration not stated) | 7.19% |
| COCC(=O)N1CCC2(CCC2N(C)Cc2ccco2)CC1 (configuration not stated) | -28.2% |
| Cc1cc(C(=O)NCc2ccc(F)cc2)c2c(C3CCCN3)noc2n1 (configuration not stated) | 31.7% |

| Structure (SMILES) | INHIBITION |
| --- | --- |
| COCCNC(=O)Cn1cc(OCc2ccccc2F)c(=O)cc1CO | 10.5% |
| c1cnc(N2CCCn3nnc(COCC4CC4)c3C2)nc1 | 18.7% |
| CC(C)c1ccc(CC2(C)Cc3cc(CC(=O)O)ccc3O2)cc1 (configuration not stated) | 20.85% |
| COc1ccc(O[C@H]2COCCN(C(=O)c3ccno3)C2)cc1 | -11.1% |
| COc1cc(OCC(=O)NCCc2ccccc2)cc(OC)c1OC | -13.2% |
| CSc1ccc(OCCN2CCC(n3cncn3)CC2)cc1 | 27.6% |
| CN(C)S(=O)(=O)NC1CC(=O)N(c2ccccc2Cl)C1 (configuration not stated) | 25.8% |
| CCc1ccc(C(=O)N2C[C@@H]3COC[C@@H](C(=O)NC)[C@@H]3C2)cc1 | 6.83% |
| Cc1ccc(CNC(=O)Cn2c(=O)c3cccnc3n2C)cc1F | 47.2% |
| CCNC(=O)c1nnn(Cc2ccccc2)c1OC | -19% |
| COc1ccc(Cl)cc1C(=O)N(C)Cc1cc(C)on1 | -4.16% |
| CN(C)C1CCCN(C(=O)c2ccc3sc4c(c3c2)CCNC4=O)CC1 (configuration not stated) | 60.3% |
| CCc1nnsc1C(=O)N1CCCC(n2ccnc2C(C)C)C1 (configuration not stated) | 53.9% |
| CCOc1cc(C)nc(N2CCN(C(=O)c3cscn3)CC2)n1 | 15.3% |
| CN(Cc1ccsc1)C(=O)CN1CCCC(Cn2cncn2)C1 (configuration not stated) | 17.5% |
| Cn1nc(COCC2CC2)c2c1CN(C(=O)c1ccno1)CC2 | 8.85% |
| O=C(c1ccco1)N1CCCC2(CN(Cc3ccsc3)CCO2)C1 (configuration not stated) | 76.5% |
| CS(=O)(=O)Cc1nc(CNc2c(F)cc(F)cc2F)cs1 | 40.4% |
| OCCCNc1cccc(COC2CCCCC2)c1 | 17.5% |
| Cc1nnc(N2C[C@H](OCc3cccnc3)[C@H]3OCCC[C@H]32)s1 | 47.9% |
| CCCn1cnnc1CN(C)C(=O)C1CCCN(C2CCN(C)CC2)C1 (configuration not stated) | -21.3% |
| CCSc1ccc(NC(=O)N2CCCC2c2ccncc2)cn1 (configuration not stated) | 35.2% |
| c1cncc(C2COC3(CCN(Cc4ccsc4)CC3)C2)c1 (configuration not stated) | 46.1% |

| Structure (SMILES) | INHIBITION |
| --- | --- |
| O=C(c1cc[nH]n1)N1CCN(C(c2ccccc2)C(F)(F)F)CC1 (configuration not stated) | 17.1% |
| COc1cc(NC(=O)N2CCCC2c2nncn2C)ccc1Br (configuration not stated) | 55.6% |
| CCCc1n[nH]c(C2CN(CCCS(=O)(=O)N(C)C)CCO2)n1 (configuration not stated) | -21.7% |
| N#Cc1cccc(CS(=O)(=O)NCCC(O)c2ccccc2)c1 (configuration not stated) | 24.5% |
| Cc1nccn1C1CCCN(C(=O)c2cccc(OCC(N)=O)c2)C1 (configuration not stated) | -0.219% |
| CCOCC(=O)N1C[C@@H]2CCN(c3cnccn3)C[C@@H]2C1 | 32.1% |
| CCC1CN(c2ncnc3nc[nH]c23)CCO1 (configuration not stated) | -2.03% |
| COc1ccc(-c2nnc(C(C)N3CCC4(CC3)OCCO4)o2)cc1 (configuration not stated) | 69.3% |
| O=C(C1CCOCC1)N1CCc2onc(COc3cccnc3)c2C1 | 46.2% |
| CCN(c1ccc(C(=O)N2CCCC2c2cnn(C)c2)cn1)C(C)C (configuration not stated) | 48.4% |
| CC(=O)N1CCC(c2n[nH]cc2-c2ccnc(N)c2)C1 (configuration not stated) | 37.5% |
| Cn1cc(C(=O)N2CCCC(Cc3cnccn3)C2)cn1 (configuration not stated) | -12.2% |
| O=C(O)c1nnn(-c2ccc(OC(F)(F)F)cc2)c1-c1ccncc1 | -22.1% |
| COCC(=O)N1CCC2(CC(=O)N(c3cccc(F)c3)C2)C1 (configuration not stated) | 63.1% |
| Cn1cc(I)c(C(=O)NC2CCCC2)n1 | -13.2% |
| O=C1CO[C@H]2CN(C3CCOCC3)C[C@H]2N1Cc1ccncc1 | 22.2% |
| O=C(NCCNC(=O)c1ccc(Cl)cc1)NCCn1cccc1 | -11.9% |
| CSc1ccc(C(CNC(C)=O)N2CCc3sccc3C2)cc1 (configuration not stated) | 34.9% |
| Cc1c2ncn(CC(=O)N(C)C)c(=O)c2nn1C | 0% |
| Cc1cccc(C2(CNC(=O)c3ccnc(N(C)C)c3)CCOCC2)c1 | 13.5% |
| NC(=O)NC(=O)CN1CCN(CC2CC2)c2ccccc21 | 35.3% |
| O=S(=O)(Nc1ccc2c(c1)OCCO2)N1CCCCC1 | 8.44% |
| Cc1ccc(NC2(C(=O)N3CCn4cncc4C3)CCCCC2)cc1C | 42.1% |

| Structure (SMILES) | INHIBITION |
| --- | --- |
| Cc1cccc(C(=O)NCc2ccc(CS(N)(=O)=O)cc2)n1 | -33.9% |
| CCn1cnnc1CNC(=O)N(C)Cc1ccc2c(c1)OCO2 | 59.4% |
| CCN(CCO)C[C@@H]1CN(c2cccc(C(F)(F)F)n2)C[C@@H]1CO | 3.13% |
| Cc1oncc1C(=O)N1CC[C@H]2[C@H](C[C@@H](CN3CCCC3)N2C)C1 | 16.6% |
| COCCN1CCOCC12CCN(C(=O)c1ccoc1)CC2 | 21.8% |
| O=C(O)[C@@H]1CN(C(=O)CSCC2CC2)C[C@H]1c1ccncc1 | -8.7% |
| O=C(NCC1CC1)[C@H]1C[C@H]2CN(C(=O)NCC3CCCCC3)C[C@@H]1O2 | 20.1% |
| Cc1cc(CC(C)Nc2nc(C3CCCC3)nc3c2cnn3C)[nH]n1 (configuration not stated) | 45.1% |
| Cc1ccccc1-c1cncc(C2CCN(C(C)C)CC2)n1 | 32.8% |
| Cc1nccn1-c1cccc(C2CCCN2)n1 (configuration not stated) | -2.09% |
| O=C1COc2ccc(C(=O)NS(=O)(=O)c3ccccc3Cl)cc2N1 | 14.1% |
| c1ccc2c(c1)CCN(c1nc(-c3ccncc3)nc3c1CCNC3)C2 | 58% |
| CC(=O)N1CCCN(Cc2ccon2)c2ccccc21 | 32.3% |
| CC(C)CCC1=NC2(CCN(C(=O)N3CCN(C)CC3)CC2)C(=O)N1 | -23.5% |
| FC(F)(F)c1ccc(-c2cnc(C3CCCN3)cn2)cc1 (configuration not stated) | 34.675% |
| CCn1nc(C)c(CN2CCCC(c3ccc(C(=O)O)cc3)C2)c1C (configuration not stated) | 62.4% |
| Cn1cccc1C(=O)NCc1cnc2n1CCN(CC1CCOCC1)C2 | 20.4% |
| CC(C)(C)n1nc(C2CC2)cc1C(=O)NC1CCN(CC(N)=O)CC1 | 56% |
| Cc1nn(CC(O)CN2CCc3ccccc3C2)c(=O)c(C#N)c1C (configuration not stated) | -1.75% |
| N#Cc1cccnc1N1CCC(OCc2ccccc2)CC1 | 18.9% |
| CCc1noc(CS(=O)(=O)C(C)c2nc(C3CC3)no2)n1 (configuration not stated) | 51.5% |
| Cc1ccc(C(=O)N2CCOC3(CCCC3)C2)c(=O)[nH]1 | 51.7% |
| CN(C)CCn1c2c(ccc1=O)CC(NC(=O)NC1CCCC1)CC2 (configuration not stated) | 39.5% |

| Structure (SMILES) | INHIBITION |
| --- | --- |
| CC(=O)NCC(=O)N1C[C@@H](C)[C@@]2(CCN(c3ccsc3)C2=O)C1 | 15.9% |
| CC[C@@H]1N(Cc2ccc(F)cc2)CCC[C@]12CCC(=O)N2CCOC | -69.5% |
| CCN1CCN(CCCNC(=O)NC(C)c2nncn2C)CC1 (configuration not stated) | 40% |
| CCc1nnc(C2Cc3ccccc3CN2Cc2cc(C)no2)o1 (configuration not stated) | 58.1% |
| NC(=O)c1ccnc(N2CCN(Cc3ccc(F)cc3Cl)CC2)c1 | 83.2% |
| Cc1nc(N2CCCC2)nc2c1CN(C(=O)N(C)C)CC2 | 37.1% |
| C[C@H](CCO)NS(=O)(=O)c1ccc(Br)cn1 | 21.7% |
| CCOC(=O)C1(Cc2ccccc2)CCCN(Cc2nccn2CC)C1 (configuration not stated) | 35.4% |
| Cc1nn(C)c(C)c1-c1ccc(=O)n(C(C)C(=O)NC2CCCC2)n1 (configuration not stated) | 35.05% |
| CC(C)(C)CN1CCCC2(CCN(C(=O)c3ccc(O)nc3)C2)C1 (configuration not stated) | 43.1% |
| Cc1ccc(NC2COC3(CCN(Cc4ccn(C)n4)CC3)C2)nn1 (configuration not stated) | -4.99% |
| CN(C)C(=O)N1CCC2(CC1)C(=O)N(CC1CCOC1)c1ccccc12 (configuration not stated) | 7.5% |
| COCc1nc2ncc3c(=O)n(-c4ccccc4OC)ccc3n2n1 | 66.9% |
| CC(CCc1ccccc1F)C(=O)NS(=O)(=O)N(C)C(C)C (configuration not stated) | 80.9% |
| Cc1ccc(N2CCC3(CC2)CC(OCC(=O)N(C)C)CO3)nn1 (configuration not stated) | 29% |
| Fc1ccc(CN2Cc3nccn3CC(CN3CCOCC3)C2)cc1 (configuration not stated) | 32.2% |
| COc1ncccc1C(=O)N1CCCC1c1nc(-c2ccccc2)n[nH]1 (configuration not stated) | 47.6% |
| O=C(Nc1cccc(CNCc2ccccn2)c1)C1CCCC1 | -0.65% |
| CC(C)c1nnc2n1CCN(C(=O)c1ccnc(-n3ccnc3)c1)C2 | 31.2% |
| CNc1cncc(C2CCCN2Cc2ccn(C)n2)n1 (configuration not stated) | 51.5% |
